In PubChem BioAssay (EPA / NIEHS):
Inconclusive results are not listed. The source made the active and inactive calls. Rule for the calls: active = hit-call score of the fitted dose curve at least 0.9, where 1 is the maximum; inconclusive = response in the unintended direction; inactive = score below 0.9.

Target: human Vitamin D Receptor (VDR), VDR (gene 7421) (UniProt P11473)
Test: ATG_VDR_TRANS: Attagene TRANS-FACTORIAL HepG2 Assay for human Vitamin D Receptor (VDR) (AID 2283022)
Procedure, shortened: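 HepG2 cells were transiently transfected with multiple GAL4-UAS reporter units, so signal reflects exogenous chimeric receptor-Gal4 activity. After 24 h compound exposure, reporter mRNA was measured by RT-PCR, fluorescent labelling and capillary electrophoresis, fitted for gain of signal versus DMSO.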

human Vitamin D Receptor (VDR), VDR (gene 7421), sequence (P11473 whole entry, looked up): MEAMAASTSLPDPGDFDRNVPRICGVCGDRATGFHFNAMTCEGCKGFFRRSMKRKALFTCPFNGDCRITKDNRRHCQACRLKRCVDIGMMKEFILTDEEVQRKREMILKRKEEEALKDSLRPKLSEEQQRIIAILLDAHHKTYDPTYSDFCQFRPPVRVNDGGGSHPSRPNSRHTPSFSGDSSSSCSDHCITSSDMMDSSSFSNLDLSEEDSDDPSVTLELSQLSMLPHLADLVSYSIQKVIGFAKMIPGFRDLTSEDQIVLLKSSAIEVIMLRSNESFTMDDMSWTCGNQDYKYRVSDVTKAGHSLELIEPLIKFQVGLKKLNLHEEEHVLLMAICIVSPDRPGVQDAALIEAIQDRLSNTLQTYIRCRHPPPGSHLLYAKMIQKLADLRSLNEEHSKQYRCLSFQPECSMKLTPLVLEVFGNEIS

Structure (SMILES) | outcome | AC50
Cc1ccc(S(=O)(=O)Oc2ccc(N=Nc3ccc(-c4ccc(N=Nc5c(O)ccc6cc(S(=O)(=O)O)cc(S(=O)(=O)O)c56)c(C)c4)cc3C)cc2)cc1 | inactive | 
COc1ccc(CCC(C)=O)cc1 | inactive | 
O=C(O)CNc1ccccc1 | inactive | 
COCCOC(=O)c1ccccc1C(=O)OCCOC | inactive | 
CCCCC(CC)COC(C)=O (stereo not drawn) | inactive | 
O=C(CC(=O)c1ccccc1)c1ccccc1 | inactive | 
C=C1CC[C@H](O)C/C1=C/C=C1\CCC[C@]2(C)[C@@H]([C@H](C)/C=C/[C@H](C)C(C)C)CC[C@@H]12 |  | 3.98 µM (active)
Nc1ccc(N)c2c1C(=O)c1ccccc1C2=O | inactive | 
FC(F)(F)COCC(F)(F)F | inactive | 
CCCOCCO | inactive | 
CCN(CCC#N)c1ccc(N=Nc2ccc([N+](=O)[O-])cc2)cc1 | inactive | 
CCCCCc1ccco1 | inactive | 
CC(O)C1CCCCC1 (stereo not drawn) | inactive | 
C#CC(C)(O)CC(C)C (stereo not drawn) | inactive | 
CCCCCCCC/C=C\CCCCCCCC(=O)OCC | inactive | 
CCOC(=O)CC(C)O (stereo not drawn) | inactive | 
Nc1ccc(Cl)c([N+](=O)[O-])c1 | inactive | 

Structure (SMILES) | outcome | AC50
NCCNc1cccc2ccccc12 | inactive | 
Nc1ccc2cc(S(=O)(=O)O)cc(O)c2c1N=Nc1ccccc1C(F)(F)F | inactive | 
CC1(C)O[C@@H]2C[C@H]3[C@@H]4CCC5=CC(=O)C=C[C@]5(C)[C@@]4(F)[C@@H](O)C[C@]3(C)[C@]2(C(=O)CO)O1 | inactive | 
O=C(O)COCC(=O)O | inactive | 
C=C(C)C1CC=C(C)C(=O)C1 (stereo not drawn) | inactive | 
C=C(C)CNCC | inactive | 
CCc1ccc(O)cc1 | inactive | 
CC(C)Nc1nc(N)nc(Cl)n1 | inactive | 
CCC1(C)NC(=O)NC1=O (stereo not drawn) | inactive | 
C=C1C[C@]23C[C@@]1(O)CC[C@H]2[C@@]12C=C[C@H](O)[C@@](C)(C(=O)O1)[C@H]2[C@@H]3C(=O)O | inactive | 
CCOC(=O)C1OC1c1ccccc1 (stereo not drawn) | inactive | 
CCCCCCCCN1CCCC1=O | inactive | 
CCOC(=O)CN | inactive | 
O=C(O)c1cc(C(=O)O)cc([N+](=O)[O-])c1 | inactive | 
CC(C)c1ccccc1O | inactive | 
COc1ccc(CCO)cc1 | inactive | 
